Hits are enriched below; roughly 8% of the tested compounds scored in any of these assays.
LASV entry inh: inhibitors of Lassa virus binding or entry into cells | AID 720533 | Potency, µM (series often up to 49.2 µM), for the others: top-dose activity change, negative = inhibition, most hits filed as inhibitors | hit rate 4.1% among 18,000 | Lassa virus pseudotyped entry inhibition, cell-based qHTS
Marburg entry: inhibitors of Marburg virus binding or entry into cells. Marburg virus pseudotype entry/binding inhibition, cell-based. Potency, µM (series often up to 49.2 µM), for the others: at the highest dose activity change, negative = inhibition, most hits filed as inhibitors. hit rate 6.5% among 18,000. AID 720532
* = called active by the depositor; ? = inconclusive; nt = not tested or not shown; ! = not confirmed by another sample; [ ] = another dose, or the depositor's remark. Calls follow the shape of the full dose curve; tested in HEK293 cells. % is scaled to controls: 0 for no effect and ±100 for the full control effect; potency is read from the fitted curve at half-maximal effect.

SMILES | LASV entry inh | Marburg entry
OC[C@H]1O[C@@H](n2cnc3c(NCc4ccccc4)ncnc32)[C@H](O)[C@@H]1O | ? | 28µM*
CC[C@H](C)[C@H](NC(=O)[C@H](CCCNC(=N)N)NC(=O)[C@@H](NC(=O)[C@H](CCCNC(=N)N)NC(=O)[C@H](CCCCN)NC(=O)[C@H](CCCNC(=N)N)NC(=O)[C@@H](NC(=O)[C@H](CC(N)=O)NC(=O)[C@@H](N)CS)[C@@H](C)O)[C@@H](C)CC)C(=O)N[C@@H](CCC(N)=O)C(=O)N[C@@H](CCCNC(=N)N)C(=O)NCC(=O)N1CCC[C@H]1C(=O)NCC(=O)N[C@@H](CCCNC(=N)N)C(=O)N[C@@H](C)C(=O)N[C@@H](Cc1ccccc1)C(=O)N[C@H](C(=O)N[C@H](C(=O)N[C@H](C(=O)NCC(=O)N[C@@H](CCCCN)C(=O)O)[C@@H](C)CC)[C@@H](C)O)C(C)C | 1% | 2%
COc1cc2c(cc1CC=C(C)C)C(=O)C[C@@H](c1ccc(O)cc1)O2 | 8.9µM* | ?
CCCCCCN1CCN(C2CN(CCc3ccccc3)S(=O)(=O)C2)CC1 (stereo unspecified) | -32% | 17%
COc1cccc(O)c1O | ? | 13µM*
O=C(NCCO)c1cn(C2CCCN(Cc3cccc(C(F)(F)F)c3)C2)nn1 (stereo unspecified) | -3% | 1%
C[C@@H]1C(=O)OC2C[C@@]34[C@H]5C[C@@H](C(C)(C)C)[C@@]36C(O)C(=O)O[C@H]6O[C@@]4(C(=O)O5)[C@]21O (stereo partly specified) | -12% | -1%
CCCCC/C=C\C/C=C\C=C\[C@@H](O)C/C=C\CCCC(=O)O | 2% | 5%
COc1cc(C(NC(=O)C(F)(F)F)c2cc3ccccc3o2)cc(OC)c1OC (stereo unspecified) | nt | 5%[8.59 µM]
Cc1cc2c(C(C)C)c(O)c(O)c(C=O)c2c(O)c1-c1c(C)cc2c(C(C)C)c(O)c(O)c(C=O)c2c1O | 11µM* | 20µM*
CCCCCCCC/C=C\CCCCCCCC(=O)NC(C)C(=O)O (stereo unspecified) | 6% | 2%
COCc1c(C(=O)NC2CCOC(C)(C)C2)cnn1-c1nccc(-c2cccs2)n1 (stereo unspecified) | -10% | 0%
Cc1ccccc1-c1cc(-n2ccnc2)ncn1 | 0% | 5%
C=C1C(c2ccc(C)cc2)=CCc2cc(C)cc(C)c21 | ? | 4%
C1=C(c2ccc3c(c2)CN(Cc2cccn2-c2ncccn2)CCO3)Cc2ccccc21 | 49% | 87%
O=C(Cn1cc2ccccc2n1)N1CCOc2ccc(C(O)C3CCCCC3)cc2C1 (stereo unspecified) | -24% | ?
CCCCCCCC(=O)CC[C@@H]1[C@@H](C/C=C\CCCC(=O)OC(C)C)[C@@H](O)C[C@H]1O | 16µM* | ?
OC(CCN1CCCC1)(c1ccccc1)C1CCCCC1 (stereo unspecified) | -20% | 16µM*
O=C(O)c1ccc2[nH]cc(CCCCN3CC=C(c4ccccc4)CC3)c2c1 | -4% | ?
O=C(Cc1nc2ccccc2[nH]1)N1CCC(n2c(C3CCC3)nc3cccnc32)CC1 | -18% | -20%
COC(=O)c1c(C)cc(OC(=O)c2c(C)cc(O)c(C=O)c2O)c(C)c1O | 7.9µM* | ?
CC(C)(C)NCC(O)c1ccc(O)c(CO)c1 (stereo unspecified) | -4% | 13%
C=CCCCN1C=C(C(=O)OCC)C(c2ccccc2)NC1=O (stereo unspecified) | -5%[8.59 µM] | -11%[8.59 µM]
COC(=O)c1ccc(O)cc1 | -7% | 3%
O=c1[nH]cnc2c1ncn2[C@@H]1O[C@H](CO)[C@@H](O)[C@H]1O | 3% | 10%
SMILES | LASV entry inh | Marburg entry
O=C(OCC(COC(=O)c1cccnc1)(COC(=O)c1cccnc1)COC(=O)c1cccnc1)c1cccnc1 | -22% | 7%
COC(=O)Nc1nc2ccc(C(=O)c3cccs3)cc2[nH]1 | ? | 1.1µM*!
Cc1ccc(S(=O)(=O)O)cc1C | 2% | -14%
COc1ccc(OC)c(-c2ccnc(-n3ncc(C(=O)NC(C)(C)CO)c3C3CC3)n2)c1 | 22% | 51%
COC(=O)[C@H]1C(OC)[C@@H](OC(=O)c2cc(OC)c(OC)c(OC)c2)C[C@@H]2CN3CCc4c([nH]c5cc(OC)ccc45)[C@H]3C[C@H]21 (stereo partly specified) | 1% | -6%
Cc1cccc(CNc2ncnc3ccc(-c4ccccc4CN(C)C)cc23)c1 | ? | 10µM*
CC(=O)OCC(N)C(=O)c1ccccc1 (stereo unspecified) | 10% | 4%
CC[C@H]1[C@@H]2C=C[C@@H]3[C@H]4C/C=C\C(=O)NCCC[C@@H]5NC(=O)C(=C5O)C(=O)CC[C@@H]4C[C@@H]3[C@H]2C[C@H]1C | 28µM* | 14µM*
CC(C)(C)c1cc(O)ccc1O | 14µM*! | 13µM*!
CC(C)(C)CC(C)(C)c1ccc(O)cc1 | ? | 45µM*!
Cc1cc(N)c2ccccc2[n+]1CCCCCCCCCC[n+]1c(C)cc(N)c2ccccc21 | 28µM* | ?
Cc1c(C(=O)NCCc2ccccn2)cnn1-c1nccc(-c2cccs2)n1 | 2% | 9%
O=C(O)[C@H](Cc1c[nH]c2ccccc12)N1C(=O)C2=CCCC=C2C1=O | -1% | 7%
CC(C)C1=CC2=CC[C@@H]3[C@](C)(CCC[C@@]3(C)C(=O)O)[C@H]2CC1 | -10% | 0%
CCC[C@H](NC(C)=O)C(=O)N[C@H]1CC(=O)ONCCCC[C@@H](C(N)=O)NC(=O)[C@H](Cc2c[nH]c3ccccc23)NC(=O)[C@H](CCCN=C(N)N)NC(=O)[C@@H](Cc2ccc3ccccc3c2)NC(=O)[C@H](Cc2cnc[nH]2)NC1=O | -4% | 3%
Cc1noc(C)c1-c1nc(N2CCOCC2)c2ccccc2n1 | -2% | 5%
O=C(O)c1cc(O)c(O)c(O)c1 | 11µM* | 3.2µM*
CN1CCC(=C2c3ccccc3CC(=O)c3sccc32)CC1 | ? | 7.1µM*!
CCC1OC(=O)C(C)[C@@H](O[C@H]2C[C@@](C)(OC)C(O)C(C)O2)C(C)[C@@H](O[C@@H]2OC(C)CC(N(C)C)C2O)[C@@](C)(O)CC(C)C2NC(COCCOC)O[C@H](C2C)[C@@]1(C)O (stereo partly specified) | -7% | -16%
COC(=O)c1ccc(CN2CCC3(CCC(CNC(=O)c4ccco4)O3)CC2)cc1 (stereo unspecified) | -2% | 1%
CCC1(C2CCN(Cc3ccccn3)CC2)NC(=O)N(CC2COc3ccccc3O2)C1=O (stereo unspecified) | -8% | -1%
COC(=O)C1CCCCN1Cc1nc(N(C)C)c2ccccc2n1 (stereo unspecified) | -4% | -24%
CCCCC(=O)OCC(=O)[C@]1(O)Cc2c(O)c3c(c(O)c2[C@@H](O[C@H]2C[C@H](NC(=O)C(F)(F)F)[C@H](O)[C@H](C)O2)C1)C(=O)c1c(OC)cccc1C3=O | 2.8µM* | ?
NS(=O)(=O)c1ccc(N=Nc2c(O)[nH]c3ccc(C(=O)NCCc4cnc[nH]4)cc23)cc1 | ? | 29%
CC/C=C\C/C=C\C/C=C\C/C=C\C/C=C\C/C=C\CCC(=O)O | 4% | 16%
SMILES | LASV entry inh | Marburg entry
COc1cc([C@@H]2c3cc4c(cc3C(O[C@@H]3O[C@@H]5COC(c6cccs6)O[C@H]5[C@H](O)[C@H]3O)C3COC(=O)[C@@H]32)OCO4)cc(OC)c1O (stereo partly specified) | 4µM* | ?
C[C@@]12C(=O)OC(=O)[C@@]1(C)C1CCC2O1 | 2µM* | 3.5µM*
O=C(OCc1cn([C@@H]2CN(C(=O)c3cccs3)[C@@H](c3ccc(Cl)cc3)C[C@@H]2O)nn1)c1ccccc1 | 4% | -8%
COc1cc(CN2CCc3nnc(C(NS(C)(=O)=O)C(C)C)n3CC2)ccc1F (stereo unspecified) | -6% | 11%
CC(C)(C)c1ccc(C(O)CCCN2CCC(C(O)(c3ccccc3)c3ccccc3)CC2)cc1 (stereo unspecified) | 16µM* | ?
O=C1C(Nc2ccccc2)=CC(=O)c2ncccc21 | 11µM* | 5.6µM*
